# Only some compounds are listed: those with a hit (about 2.9% of all), similar ones and a draw of the others.
# Nrf2 inh – Nrf2 qHTS screen for inhibitors | A549 ARE-Fluc reporter, luciferase luminescence, 18-24 h | Potency, µM (titrated, usually from 46 µM), for the others: top-dose activity change, negative = inhibition, most hits filed as inhibitors | 2.1% of 360,000 active | AID 504444, 2011; note: % is set by controls: 0 for no effect and ±100 for the full control effect; nearly all actives have a fitted effect of over 60% in size
#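 Cells were seeded and rested 2 h, then exposed to compounds for 18-24 h. CellTiter-Fluor was read first as a viability measure. BugLite was added 15 min before the final luminescent read of ARE-luciferase activity in A549 cells.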
# A549 viability – Nrf2 qHTS screen for inhibitors: counterscreen for cytotoxicity; A549 ARE-Fluc cells, CellTiter-Fluor viability, 18-24 h; Potency, µM (doses to about 46 µM), for the others: at the top dose activity change, negative = cytotoxicity, most hits filed as inhibitors; 0.16% of 390,000 active; AID 504648, 2011; note: % is set by controls: 0 for no effect and ±100 for the full control effect
#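 A549 ARE-Fluc cells in 5% FBS OPTI-MEM, 5000 cells/well, rested 2 h then exposed to compounds in concentration-response for 18-24 h at 37 °C. Viability by CellTiter-Fluor fluorescence (Ex 405/Em 525) after 30 min; luciferase luminescence (BugLite, 15 min, RT) read afterwards.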
# ATXN2 expr inh – Primary qHTS for Inhibitors of ATXN expression; HEK-293 ATXN2-luciferase reporter, luminescence, 24 h; Potency, µM (top dose mostly 57 µM), inactives show at the highest dose activity change, negative = inhibition, usual class: inhibitors; 0.72% of 360,000 active; note: % is set by controls: 0 for no effect and ±100 for the full control effect; nearly all actives have a fitted effect of over 55% in size
#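 ATXN2-luciferase reporter cells (luciferase flanked by upstream and downstream ATXN2 gene portions) were treated 24 h at 37 °C with compounds at up to 57 uM. SteadyGlo luminescence gave expression; GF-AFC fluorescence gave viability.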
# Nrf2 activator – qHTS of Nrf2 Activators. AREc32 ARE-luciferase reporter (MCF7-derived line), luminescence, 24 h. Potency, µM (titrated, usually from 46.1 µM), for inactives: at the highest dose activation, hits mostly activators. 0.31% of 410,000 active. AID 624171, 2012; note: % of control where 0% means no effect; nearly all actives have a fitted effect of over 65% in size
#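 Luciferase luminescence (Steady-Glo, 30 min at room temperature) served as the read-out of ARE activation in AREc32 cells treated with compounds for 24 hr at 37 deg C.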
# S2 tox – Viability Counterscreen for Primary qHTS for Inhibitors of ATXN expression. S2 cells (HEK-293 line with an ATXN2-luciferase reporter) viability, CellTiter-Fluor protease fluorescence, 24 h. Potency, µM (doses to about 56.7 µM), most hits filed as cytotoxic. 0.49% of 400,000 active. AID 651635, 2014; note: nearly all actives have a fitted effect of over 40% in size
# Active calls of the source: *; i = inactive; ? = inconclusive; / = no result shown; ! = not active in a repeat; [ ] = another dose, or the depositor's remark. Calls come from the whole dose curve; as a rule, active = well fitted curve in the direction sought with a large enough effect; inconclusive = small, poorly fitted or top-dose-only effect, or another doubt; inactive = no such curve, though single readings can be large; an effect the other way counts as inactive or inconclusive. Potency is the fitted concentration of half-maximal effect.
SMILES,Nrf2 inh,A549 viability,ATXN2 expr inh,Nrf2 activator,S2 tox
Cc1ccc2c(c1)S/C(=C\c1cccc[n+]1C)N2CCO,4.6µM*,-19%,/,3%,i
CC(=O)c1ccc(NC(=O)C2CCC(CNS(=O)(=O)c3cccs3)CC2)cc1 (stereo unspecified),6%,1%,8%,-1%,i
O=C(Nc1ccc(Cn2cccn2)cc1)c1ccc(COc2ccccc2Br)cc1,9.2µM*,?,-18%,1%,?
N#C/C(=C\c1cccc([N+](=O)[O-])c1)C(=O)NCc1ccc(Cl)cc1,-3%,0%,24µM*,18%,?
CC(C)NC[C@@H](C(=O)N1CCN(c2ncnc3c2[C@H](C)C[C@H]3O)CC1)c1ccc(Cl)cc1,/,/,19µM*,/,/
CC(=O)c1ccc(S(=O)(=O)N2CCN(C(=O)c3ccc(-n4nc(C)c(Cl)c4C)cc3)CC2)cc1,26µM*,0%,/,0%,?
O=C1CCCC2=C1C1(CCOCC1)N=C(Nc1nc3ccccc3o1)N2,?,1%,/,/,/
C=CCNC(=S)N/N=C/c1ccc(C)cc1C,18µM*,-3%,-18%,14%,i
COCC(=O)Nc1cc(C(=O)N2CCCC(C(N)=O)C2)cc2nc(-c3ccccc3)n(C)c12 (stereo unspecified),/,/,/,/,i
Cc1oc2c(c1C(=O)NCc1cccnc1)C(=O)c1ccccc1C2=O,5.2µM*,2.6µM*,2.8µM*,-5%,2.8µM*
COc1cccc(/C=N/NC(N)=S)c1OCc1cccc(Cl)c1,16µM*,-20%,/,3%,i
CCOc1ccc2nc(NC3=NC(c4ccc(OC)cc4)CC(=O)N3)nc(C)c2c1 (stereo unspecified),-19%,?,8.9µM*,19%,8.9µM*
COc1cc(OC)c2c(-c3ccccc3)cc(=O)oc2c1C(CCN1CCCC1)c1ccc2c(c1)OCO2 (stereo unspecified),?,0%,0%,15%,?
CCC(C)n1c(=O)c2sccc2n2c(CCCC(=O)NCc3ccccc3Cl)nnc12 (stereo unspecified),1%,-1%,/,1%,/
CC(C)N(Cc1nccn1C)C(=O)c1cc(COc2ccc3ncccc3c2)on1,13µM*,-12%,-21%,0%,i
CCc1c(C)nc2nncn2c1NCc1ccccc1,?,-2%,-29%,1%,i
CC(C)(C)c1ccc(C(=O)N2CCC3(CC2)CC3C(=O)NCCc2ccccn2)cc1 (stereo unspecified),/,/,/,/,i
Cc1cc(C)cc(NC(=O)CSc2ccc(-c3cccs3)nn2)c1,10µM*,-2%,-13%,0%,i
C=C1/C(=C\C=C2/CCC[C@]3(C)[C@@H]([C@H](C)OCCC(C)(C)O)CC[C@@H]23)C[C@@H](O)C[C@@H]1O,/,/,/,/,i
Cc1cn2c(=O)cc(COc3cccc(NC(=O)c4ccc(C(C)(C)C)cc4)c3)nc2s1,-2%,0%,/,4%,/
Cn1nnnc1Sc1ncnc2scc(-c3cccc(Cl)c3)c12,23µM*,-18%,/,/,/
Cc1ccc(C(=O)Nc2ccc3c(c2)OCCO3)c(C)c1,?,-4%,5µM*,-1%[9.22 µM],i
Cc1ccc(NC(=O)C2CCCN(S(=O)(=O)c3ccc(C)cc3)C2)cc1 (stereo unspecified),-4%,-6%,/,1%,/
Cn1c(=O)oc2cc(S(=O)(=O)N3CCC(C(=O)N4CCN(c5ccc(Cl)cc5)CC4)CC3)ccc21,18µM*,3%,-19%,0%,i
CC(C)C[C@H]1CN([C@@H](Cc2ccccc2)CN2CCC[C@H]2CN2C(=O)C(=O)NC[C@@H]2Cc2ccccc2)C(=O)C(=O)N1CCc1ccccc1,/,/,8%,-3%,i
SMILES,Nrf2 inh,A549 viability,ATXN2 expr inh,Nrf2 activator,S2 tox
O=C(O)CCC(NC(=O)c1ccc(Cl)cc1)C(=O)O (stereo unspecified),7%,1%,-14%,-1%,i
Cn1c(N)c(C(=O)COC(=O)c2cc(C3CC3)nc3ccccc23)c(=O)n(C)c1=O,-11%,1%,0%,0%,i
CCCCS(=O)(=O)/C=C\C=C/S(=O)(=O)CCCC,/,?,7.1µM*,-3%,8.9µM*
COC(=O)CSc1nnc(-c2sc3ccccc3c2Cl)o1,16µM*,-16%,22µM*,-2%,i
Cc1ccc(-c2noc(CSc3nnc(Cc4ccccc4)n3-c3cccc(C)c3)n2)cc1,26µM*,?,?,0%,i
CCOc1ccc(C(=O)N2CCC(c3nnc(-c4ccccc4OC)o3)CC2)cc1,6%,3%,10%,5%,i
CCc1ccc(N2CCn3c2nc2c3c(=O)n(Cc3c(F)cccc3Cl)c(=O)n2C)cc1,23µM*,-8%,/,-1%,/
Cc1nc(-c2coc3cc(O)c(C)cc3c2=O)cs1,10µM*,-7%,-11%,2%,i
COc1ccc(N/N=C(/N=Nc2nc(C)cc(=O)[nH]2)c2ccccc2)cc1,?,?,?,4%,28µM*
COc1ccc(C(CCN2CCOCC2)c2c(OC)cc(OC)c3ccc(=O)oc23)cc1 (stereo unspecified),-4%,15µM*,-15%,4%,?
Cc1ccc(S(=O)(=O)CC(=O)Nc2sc3c(c2C(N)=O)CCCC3)cc1,/,-4%,/,0%,/
CN(C)CC(C)(C)CNC(=O)c1cnn(-c2ncc3c(n2)-c2ccccc2CC3)c1-c1ccco1,/,/,/,/,i
COc1ccc(NC(=S)NNc2ccc([N+](=O)[O-])cc2S(=O)(=O)Nc2ccc(C)cc2C)cc1,?,?,-36%,5%,?
COCCCNC(=S)Nc1cccc2ncccc12,13µM*,-2%,/,-3%,i
O=C(NCC1CCCN1S(=O)(=O)c1cccs1)c1ccc(Cl)cc1 (stereo unspecified),23µM*,-5%,-35%,0%,i
CC(=O)N1CCc2c(sc(NC(=O)C3CC3)c2-c2nc3ccccc3s2)C1,-16%,-11%,32µM*,?,?
COc1cccc2c1C(=O)c1c(O)c3c(c(O)c1C2=O)C[C@@](O)(C(=O)CO)C[C@@H]3OC1CC(N)C(O)C(C)O1 (stereo partly specified),5.8µM*,8.2µM*,?,-2%,12µM*
COc1ccc(-c2cc(C(F)(F)F)nc(S(=O)(=O)CCC(=O)N3CCOCC3)n2)cc1,-7%,-3%,?,10%,?
Cn1c(CN2CCCCC2)nc2cc(NC(=O)c3ccccc3)ccc21,8%,-5%,11%,0%,i
Cc1cc(C)c(S(=O)(=O)NCCc2cc3ccc(C)c(C)c3[nH]c2=O)c(C)c1,?,-5%,10%,-1%,i
N#CCC(=O)Nc1ccc(C(=O)NNC(=S)NC2CCCCC2)cc1,-3%,1%,7%,0%,i
O=[N+]([O-])c1ccccc1NCc1ccc(O)c2ncccc12,6.5µM*,?,/,/,/
